# Assay outcomes as filed in PubChem.
# Bead autofluor: compound fluorescence in toxin protease inhibitor counterscreen; actives 3.1% (n = 360,000); compound autofluorescence counterscreen, microsphere flow cytometry; stronger effect = higher value; fluorescence intensity (concentration not given with the values); in the data active = fluorescence intensity above about 16000; inconclusive = no clear call, values can overlap the other calls
# BoNT F protease: inhibitors of Botulinum neurotoxin F light chain protease; Multiplex microsphere protease cleavage assay, flow cytometry; inhibition, % at 10 µM; actives 0.22% (n = 360,000); AID 588497; in the data active = inhibition above about 35%, passing the limit was not always enough; inconclusive = no clear call, values can overlap the other calls; also: plate controls were buffer without enzyme for full effect and enzyme alone for no effect
# BJeLR viability: BJeLR cell viability loss | inhibition, % (test concentration not listed) | actives 0.17% (n = 300,000) | BJeLR (HRASV12) viability, CellTiter-Glo ATP luminescence, 48 h | AID 1554; in the data active = inhibition above about 50%; inconclusive = no clear call, values can overlap the other calls
# Anthrax LF inh2: anthrax lethal factor protease inhibition | P15917 | multiplex microsphere protease cleavage assay, LF | inhibition, % at 10 µM | actives 0.12% (n = 360,000); also: plate controls were buffer without enzyme for full effect and enzyme alone for no effect
# Target sequence (P15917 whole entry, looked up): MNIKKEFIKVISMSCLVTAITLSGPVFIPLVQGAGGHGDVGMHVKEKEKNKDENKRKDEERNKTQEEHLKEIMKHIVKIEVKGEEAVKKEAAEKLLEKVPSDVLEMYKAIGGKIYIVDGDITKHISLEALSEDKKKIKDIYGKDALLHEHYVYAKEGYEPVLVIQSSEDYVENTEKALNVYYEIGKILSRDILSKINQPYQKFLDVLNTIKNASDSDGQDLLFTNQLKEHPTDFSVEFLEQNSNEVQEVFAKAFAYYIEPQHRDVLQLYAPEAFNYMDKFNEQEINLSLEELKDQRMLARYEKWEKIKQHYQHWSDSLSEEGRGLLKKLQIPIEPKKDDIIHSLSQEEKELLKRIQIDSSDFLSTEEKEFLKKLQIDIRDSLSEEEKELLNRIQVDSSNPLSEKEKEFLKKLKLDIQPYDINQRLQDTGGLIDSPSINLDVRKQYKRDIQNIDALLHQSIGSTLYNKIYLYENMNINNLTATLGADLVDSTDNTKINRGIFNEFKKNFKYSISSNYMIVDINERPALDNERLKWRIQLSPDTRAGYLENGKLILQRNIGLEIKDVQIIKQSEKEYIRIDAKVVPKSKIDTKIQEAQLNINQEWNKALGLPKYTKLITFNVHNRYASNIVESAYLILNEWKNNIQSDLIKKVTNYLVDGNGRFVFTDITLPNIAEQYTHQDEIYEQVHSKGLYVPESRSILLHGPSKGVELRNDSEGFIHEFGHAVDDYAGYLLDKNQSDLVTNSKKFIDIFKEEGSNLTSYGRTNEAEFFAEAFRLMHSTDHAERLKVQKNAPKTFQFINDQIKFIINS
# BoNT-A LC inh2: BoNT A light chain protease inhibition; AID 588499; inhibition, % at 10 µM; actives 0.17% (n = 360,000); multiplex microsphere protease substrate cleavage, flow cytometry; also: plate controls were buffer without enzyme for full effect and enzyme alone for no effect
# 3CLpro inhibitor: SARS-CoV 3CLpro protease inhibition; actives 0.14% (n = 290,000); inhibition, % at 6 µM; recombinant SARS-CoV 3CLpro, quenched FRET peptide cleavage; AID 1706; in the data active = inhibition above about 12%
# Active calls of the source: *; u = inconclusive; x = no result given. Only some compounds are listed: those with a hit (about 3.6% of all), similar ones and a draw of the others. Rule as the data show it, unless noted: active = inhibition above about 30%; inconclusive = no clear call, values can overlap the other calls; inactive = below that.
SMILES,Bead autofluor,BoNT F protease,BJeLR viability,Anthrax LF inh2,BoNT-A LC inh2,3CLpro inhibitor
O=C(c1ccc(F)cc1)C(C(=O)N1CCCCC1)n1ccccc1=O (stereo unspecified),3321,-3,-1,2,0,-3
Cn1c(=O)n(C)c2cc(S(=O)(=O)N3CCOCC3)ccc21,20981*,-1,-4,0,u,-2
CN(c1ccccc1C(=O)Nc1ccc2c(c1)OCCO2)S(C)(=O)=O,6096,-9,0,1,0,6
Cc1ccc(N(C(=O)CNC(=O)c2ccco2)C(C(=O)NC2CCCCC2)c2cccnc2)cc1C (stereo unspecified),5684,-1,5,0,-1,1
CCCCNC(=O)c1ccc(CS(=O)(=O)c2cccc(C(F)(F)F)c2)o1,21163*,1,5,1,2,0
NC(=O)C1CCN(C(c2ccccc2)c2nnnn2C2CCCC2)CC1 (stereo unspecified),3152,13,0,3,1,1
CC(O)(CS(=O)(=O)Cc1ccccc1)C(=O)Nc1ccc(C(F)(F)F)cc1 (stereo unspecified),23000*,-2,-2,1,u,-4
Cc1ccccc1NC(=O)C1CCN(c2cnccn2)CC1,21599*,-5,-2,-3,-2,1
Cc1cc2ccccc2n1CCNC(=O)c1ccc(S(=O)(=O)N2CCOCC2)cc1,1079,-128,-6,-100,29,7
CCN1c2ccccc2NC2C1C(C(C)=O)C(=O)N2c1ccc(Cl)cc1 (stereo unspecified),19587*,4,2,9,20,0
CCCc1ccc(OCc2ccc(C(=O)N3CCN(c4ccccn4)CC3)o2)c(OC)c1,23006*,0,1,-3,u,1
CSc1ccc(Cn2c(C)c(C(=O)NCCC#N)sc2=O)cc1,4032,-2,x,-4,-1,x
Cc1cc(/C=C2\NC(=S)N(C)C2=O)ccc1N1CCCC1,6349,9,1,5,5,-2
CCOC(=O)c1[nH]c(C)c(/C(O)=C2\C(=O)C(=O)N(CCN(C)C)C2c2ccc(C)o2)c1C (stereo unspecified),21142*,-3,1,-1,-4,-3
COc1ccc(NCC(=O)Nc2ccc(Br)cc2F)c(OC)c1,4009,-9,-2,-10,1,4
Cc1ccccc1NC(=S)NCc1ccc2c(c1)cc(C)n2C,4862,-20,-1,0,12,0
Cc1cccc(N2CCN(CC(=O)Nc3ccc(S(=O)(=O)N4CCOCC4)cc3)CC2)c1C,5852,3,8,-1,1,-2
O=C(CNC(=O)Cc1cccc2ccccc12)NCc1ccc(F)cc1,4918,-6,-4,-2,-1,-3
Cc1ccccc1C(=O)N[C@H](C(=O)OCC(=O)NC1CC1)C(C)C,3867,0,x,-1,0,x
CC(C)CCOc1ccc(C(=O)NCCC(=O)N2CCOCC2)cc1,21240*,6,-1,-12,4,2
Cc1cc(C)n(CC(O)COCc2ccccc2)n1 (stereo unspecified),20483*,-3,-2,-1,u,3
CC(C)CCC(CCN1CCOCC1)c1ccc2c(c1)OCO2 (stereo unspecified),20867*,0,-4,-2,-1,4
Cc1cccc(OCC(=O)NCCN2CCOCC2)c1,20366*,-5,7,-2,-2,2
COc1ccc2c(=O)c(-c3ccc(C)cc3)c(-c3ccccc3)oc2c1,2948,-10,x,-3,0,x
COC(=O)c1ccccc1N=Nc1c(C)noc1C,3984,u,4,34*,3,-3
SMILES,Bead autofluor,BoNT F protease,BJeLR viability,Anthrax LF inh2,BoNT-A LC inh2,3CLpro inhibitor
COc1ccccc1OCCOCCn1cnc2ccccc2c1=O,19899*,2,-6,-1,u,-8
O=C(OCC(=O)N1CCCCC1)c1ccc2c(c1)C(=O)N(Cc1ccco1)C2=O,2742,-4,x,-11,0,x
NS(=O)(=O)c1ccc(-c2ccc(/C=C3\SC(=S)N(C4CCS(=O)(=O)C4)C3=O)o2)cc1 (stereo unspecified),4298,19,-1,46*,65*,-2
CC(C)(C)NC(=O)C(c1ccco1)N(C(=O)Cn1nnc(-c2ccc(F)cc2)n1)c1cccc(F)c1 (stereo unspecified),22593*,1,1,-1,0,-5
CC1(C)NC(=O)N(CC(O)COc2ccc(-c3ccc(C#N)cc3)cc2)C1=O (stereo unspecified),19940*,6,5,-9,u,0
COc1ccc(NC(=O)c2cc(-c3ccc(OC)c(OC)c3)on2)cc1OC,23014*,-4,1,-8,-1,4
CCCCOc1ccc(C(=O)NCCCC(=O)N2CCCCC2)cc1,6659,-9,-4,-7,-2,-1
